According to PubChem BioAssay AID848 (Columbia University Molecular Screening Center, 2007):
Out of some 93,000 compounds screened, about 160 (0.17%) were called active. The sample holds actives, similar compounds and a random draw of the others, so the mix is not that of the screen.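 Rule for the calls: active = cell count reduction exceeding the screen mean by over 5 SD, scaled to untreated wells per plate (cut at about 78% in these data); inactive = the rest.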

Assay: cytotoxicity in TNFa-stimulated HUVEC, primary screen, cytotoxicity control for VCAM1 expression modulator project, imaging, Hoechst nuclei count (AID 848);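 note: cells counted after 24 h of TNF alpha exposure following the 1 h pretreatment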
Conditions: HUVEC TNFalpha-stimulated, at 2 µM, stronger effect = higher value

| SMILES | cell count reduction |
| --- | --- |
| CCOC(=O)c1nc(C)n(-c2ccc(Cl)cc2Cl)n1 | -3.8% (inactive) |
| O=C(NC1CC1)c1ccc2c(c1)NC(=O)c1ccccc1S2 | -13.8% (inactive) |
| CCc1ccc(C(=O)CSc2nnc(C)c(=O)[nH]2)cc1 | -4.6% (inactive) |
| CCC(C(=O)NCc1ccc(OC)cc1)n1nc(C)n2c(cc3occc32)c1=O (stereo unspecified) | -4.6% (inactive) |
| CCNC(=S)N1CCN(C(=O)c2ccco2)CC1 | 15% (inactive) |
| CCC(c1nnnn1C(C)(C)C)N(Cc1cc2cccc(C)c2n2nnnc12)C1CCCC1 (stereo unspecified) | -17% (inactive) |
| O=C1Nc2cc(Cl)c(Cl)cc2N(O)N1c1cc(Cl)cc(Cl)c1 | -19.6% (inactive) |
| COc1cc(/C=N/O)cc(Br)c1OS(=O)(=O)c1ccc(C)cc1 | -20% (inactive) |
| O=C(CNC(=O)OCc1ccccc1)Oc1cc2oc(=O)cc(-c3ccccc3)c2cc1Cl | 0% (inactive) |
| N#Cc1ccccc1CN1C(=O)S/C(=C/c2cccn2-c2cccc(C(=O)O)c2)C1=O | 7.4% (inactive) |
| Clc1ccc(-n2nnnc2CN2CCCCC2)cc1Cl | -12.5% (inactive) |
| CCSc1nnc(-c2cc3c(s2)-c2ccccc2CC3)o1 | -4.1% (inactive) |
| CC(C)(C)c1ccc(OC2=CS(=O)(=O)c3ccccc32)cc1 | -12% (inactive) |
| Cc1ccc(S(=O)(=O)N(CC(=O)NCCSC2CCCCC2)c2ccccc2F)cc1 | -49.8% (inactive) |
| COc1ccc(C)cc1NC(=O)CCC(=O)Nc1nnc(C(F)(F)F)s1 | -16% (inactive) |
| CCCNS(=O)(=O)c1ccc2c(c1)CCCN2C(C)=O | 100% (active) |
| COc1ccc(CC(=O)Nc2sc(Cc3ccccc3)c(C)c2C(N)=O)cc1 | -1.7% (inactive) |
| Cc1cc([N+](=O)[O-])c(N2CCC[C@@H]2C(=O)O)c([N+](=O)[O-])c1 | -11.9% (inactive) |
| COc1ccc(CC(=O)Nc2ccc(-c3nnc(-c4ccc(C)cc4)o3)cc2)cc1 | -17.7% (inactive) |
| O=C1CCCC2=C1C(c1ccccc1)n1c(s/c(=C/c3cccc(F)c3)c1=O)=N2 (stereo unspecified) | -15.2% (inactive) |
| CC(C)C(=O)Nc1cccc(NC(=S)NC(=O)C(c2ccccc2)c2ccccc2)c1 | -31.2% (inactive) |
| Cc1ccc(NC(=S)NC(=O)c2ccc(-c3ccccc3)cc2)c(C)c1 | -14.1% (inactive) |
| COCCCNCC(=O)Nc1sc(C)c(C)c1C(=O)OC | -27.9% (inactive) |

| SMILES | cell count reduction |
| --- | --- |
| CN(C(=O)CC(NC(=O)c1ccccc1)(c1ccccc1)c1ccccc1)c1ccccc1 | 3.7% (inactive) |
| O=C(CCCN1C(=O)c2ccccc2C1=O)Oc1ccc(Cl)cc1 | -17.1% (inactive) |
| C/C(=N\NS(=O)(=O)c1ccc(Br)cc1)c1cccs1 | -23.7% (inactive) |
| Cc1ccc(NC(=O)CN2CCc3ccccc3C2)cc1 | -11.7% (inactive) |
| NC(=O)C1(N2CCCCC2)CCN(C(=S)Nc2ccc(Cl)cc2)CC1 | 5.1% (inactive) |
| CC(C)c1ccc(/C=C/C(=O)NNC(=O)c2cccnc2)cc1 | -4.2% (inactive) |
| COc1ccc(CCNC(=S)NC(=O)/C=C/c2ccc(C)cc2)cc1OC | -29.7% (inactive) |
| CCCc1ccc(OCc2ccc(C(=O)N/N=C/c3cccc([N+](=O)[O-])c3)o2)c(OC)c1 | 11.6% (inactive) |
| O=C(NNS(=O)(=O)c1ccc(Cl)cc1)C1CCN(Cc2ccccc2)CC1 | -18.3% (inactive) |
| O=S(=O)(N/N=C\c1cccn1-c1ccccc1)c1ccc2ccccc2c1 | -15.3% (inactive) |
| Cc1cccc(N(C(=O)c2ccc(CN3CCOCC3)o2)C(C(=O)NC2CCCCC2)c2ccc(F)cc2)c1 (stereo unspecified) | -36.1% (inactive) |
| O=C(Nc1ccccc1)c1ccc2nsnc2c1 | 5.4% (inactive) |
| c1ccc(C2CCC(N3CCC(N4CCCCC4)CC3)CC2)cc1 (stereo unspecified) | -1.7% (inactive) |
| Cc1ccc(CNC(=O)CCNC(=O)Cn2ccc3ccccc3c2=O)cc1 | -15.5% (inactive) |
| Cc1ccc(C)c(NC(=O)C2Cc3ccccc3CN2C(=O)OCc2ccccc2)c1 (stereo unspecified) | -19.8% (inactive) |
| O=C(NN1C(=O)C2C3C=CC(C4CC34)C2C1=O)c1ccc(Cl)cc1 (stereo unspecified) | 5.4% (inactive) |
| COC(=O)c1cccc(N(C(=O)c2ccco2)C(C(=O)NC2CCCC2)c2ccco2)c1 (stereo unspecified) | 1.3% (inactive) |
| COC(=O)CNC(=O)c1ccccc1[N+](=O)[O-] | -19.5% (inactive) |
| COc1ccc(/C=N/Nc2nc3ccccc3c(=O)[nH]2)cc1 | 18.9% (inactive) |
| O=C1c2ccccc2C(=O)N1CC1c2ccccc2CCN1S(=O)(=O)c1ccccc1 (stereo unspecified) | -14.8% (inactive) |
| Cc1ccc(-n2nc(N)c3c(=O)oc(N(C)C)nc32)cc1 | 5% (inactive) |
| COc1cccc(NC(=O)Cc2ccc(C)cc2)c1 | -6.5% (inactive) |
| CN1/C(=c2/s/c(=C3/C(=O)N(c4ccccc4)NC3=Nc3ccccc3)n(C)c2=O)C(C)(C)c2ccccc21 | 3.8% (inactive) |

| SMILES | cell count reduction |
| --- | --- |
| O=C1CSC(c2ccccc2)N1c1nc(-c2ccc(Cl)cc2Cl)cs1 (stereo unspecified) | 12.4% (inactive) |
| Cc1cc(C)c2nc(NC(=O)c3ccc4c(c3)OCO4)sc2c1 | -4.3% (inactive) |
| C=CCn1c(-c2ccc(Cl)cc2)ccc(C#N)c1=O | 4.1% (inactive) |
| CC(=O)N1CCc2cc(S(=O)(=O)Nc3ccccc3N3CCN(C)CC3)ccc21 | -25.4% (inactive) |
| O=C(CSc1ccc(/C=N/NC(=O)c2cccc(F)c2)o1)Nc1ccccc1 | -19.1% (inactive) |
| CN(C)/C=C/C(=O)c1ccccc1F | -9% (inactive) |
| Cc1n[nH]c(=S)n1/N=C/c1ccc(Br)o1 | -5.8% (inactive) |
| CCOC(=O)C1=C(C)Nc2sc(C(=O)c3ccc(Br)cc3)c(N)c2C1c1ccc(C(=O)OC)cc1 (stereo unspecified) | -15.9% (inactive) |
| COc1ccc(NS(=O)(=O)c2ccc(NC(=S)NC(=O)CC(C)C)cc2)cc1 | -22.5% (inactive) |
| O=C(CSc1nnc(-c2c[nH]c3ccccc23)o1)c1ccccc1 | -13.6% (inactive) |
| CCCCOC(=O)Cn1c(=O)n(CC(=O)OCCCC)c2cc(C)ccc21 | -29.5% (inactive) |
| CCC(=O)Nc1ccc(C(=O)Nc2cccc(OC)c2)cc1 | -29.2% (inactive) |
| O=C(CSc1nc2ccccc2o1)N1c2ccccc2Sc2ccc(Cl)cc21 | 4.3% (inactive) |
| CCn1c2ccccc2c2cc(NC(=S)N3CCOCC3)ccc21 | -4% (inactive) |
| CCOC(=O)/C(=C\c1ccc([N+](=O)[O-])cc1)C(=O)c1cc(C(C)=O)c(Nc2ccccc2)s1 | 5.8% (inactive) |
| COc1cc(OC)cc(C(=O)NC(=S)N2CCN(c3ccc(C(F)(F)F)cc3[N+](=O)[O-])CC2)c1 | -5.1% (inactive) |
| N/C(=N\OC(=O)CCc1ccccc1)c1ccc(Cl)cc1 | -44% (inactive) |
| Cc1ccc(C2CC2C(=O)NN)cc1 (stereo unspecified) | -10.3% (inactive) |
| CSc1nc2ccccc2cc1/C=C(\C#N)c1ccc(Cl)cc1Cl | -9% (inactive) |
| CN(C)C(CNC(=O)CCCOc1ccccc1)c1ccco1 (stereo unspecified) | -22.1% (inactive) |
| Clc1ccc(-c2cc(COc3ccccc3)no2)cc1Cl | 2% (inactive) |
| Cc1cc2[nH]ncc2cc1NC(=S)NC(=O)c1ccccc1 | -6% (inactive) |
| Cc1cc(=O)oc2cc(OC(C)C(=O)Nc3ccc(N4CCOCC4)cc3)ccc12 (stereo unspecified) | -7.6% (inactive) |

| SMILES | cell count reduction |
| --- | --- |
| COc1ccc2c(Cl)c(C(=O)NCc3ccco3)sc2c1 | -12% (inactive) |
| CN(C)Cc1ccccc1C1(O)c2ccccc2CSc2ccccc21 (stereo unspecified) | 12.2% (inactive) |
| CSc1cc(C)n(-c2ccccc2C)c(=S)c1C(C)=O | -11.4% (inactive) |
| O=C(CCl)NNc1cccc(Cl)n1 | -9% (inactive) |
| CCCCNC(=O)CSc1nc2ccc(NC(=O)CSc3nnc(COc4ccccc4C)n3C)cc2s1 | -20.8% (inactive) |
| Cc1ccc(-n2c(CNc3ccc(F)cc3)nnc2SCC(=O)N2CCOCC2)cc1 | -20.7% (inactive) |
| COC(=O)c1ccc(C(=O)Nc2cc(Cl)ccc2Cl)cc1NC(=O)c1ccccc1C | -7.7% (inactive) |
| Cc1cc(-c2cccs2)nc(-n2cccc2)n1 | 3.7% (inactive) |
| Cc1c(NC(=O)/C=C/C(=O)O)cccc1[N+](=O)[O-] | -2.4% (inactive) |
| COCCn1c(SCc2nc3cc(OC)c(OC)cc3c(=O)[nH]2)nnc1-c1ccncc1 | -3.6% (inactive) |
| COc1cccc2cc(C(=O)N3CCN(C(=O)c4ccccc4)CC3)c(=O)oc12 | -19.2% (inactive) |
| c1ccc(CSc2ncnc3c2sc2nc(N4CCOCC4)c4c(c23)CCCC4)cc1 | -21.4% (inactive) |
| CC(=O)N1CCCc2cc(S(=O)(=O)CCC(=O)N3CCN(c4ccccc4)CC3)ccc21 | -22.4% (inactive) |
| O=C(Cc1ccc(S(=O)(=O)N2CCOCC2)s1)NCCC(c1ccccc1)c1ccccc1 | -20.2% (inactive) |
| CSCc1cc(N(C)C)nc(SCc2ccc(Cl)cc2Cl)n1 | -3% (inactive) |
| COc1ccccc1-c1n[nH]c2c1[C@H](C)CC[C@H]2C(C)C | -1.8% (inactive) |
| Cc1nnc(NC(=O)CSc2nc(C3CCCCC3)nc3ccccc23)s1 | -7.9% (inactive) |
| O=C1CCN(C(=O)Nc2ccccc2)N1 | -11.8% (inactive) |
| Cc1ccc(Oc2ccc3c(c2)C(=O)N(c2cccc4cccnc24)C3=O)cc1 | 16.6% (inactive) |
| Cc1ccc2nc(Nc3ccccc3O)nc(-c3ccccc3)c2c1 | -13.2% (inactive) |
| Cc1ccc(S(=O)(=O)N(CC(=O)N2CCc3ccccc3C2)c2cccc(Cl)c2)cc1 | 0% (inactive) |
| CSc1ccc(C#N)cc1NC(=O)c1ccc(Cl)cc1 | -0.4% (inactive) |
